# Data from PubChem BioAssay (EPA / NIEHS).
# Records with an inconclusive call do not appear. The source made the active and inactive calls. How the source made its calls, unless noted: active means hit-call score of the fitted dose curve at least 0.9, where 1 is the maximum; inconclusive means response in the unintended direction; inactive means score below 0.9.
# How the values were obtained:
# [1] = CEETOX_H295R_MTT_cell_viability: Viability Assessment in the CeeTox HT-H295R MTT Assay (AID 2283718; active means hit-call score of the fitted dose curve at least 0.9, where 1 is the maximum; inactive means score below 0.9;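 on AC50: curve fitted both ways so AC50 may mark viability loss or gain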)
# Summary of the method: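 Human H295R adrenal cells, prestimulated 48 h with 10 uM forskolin, were exposed 48 h to chemicals in 0.1% DMSO. Viability was measured in the same wells by MTT (0.5 mg/ml, 4 h, 37 C), absorbance 570/650 nm, as percent of controls.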
# [2] = Tanguay_ZF_120hpf_ActivityScore_legacy: (Legacy) Oregon State University Tanguay Lab 120 Hour Post-fertilization zebrafish Assay Score for Activity (AID 2283742);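 on AC50: dechorionated Tropical 5D wild-type zebrafish embryos held singly per well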
# Summary of the method: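 Dechorionated 5D embryos, one per well, static exposure 6–120 hpf, 28C, sealed and dark; final DMSO 0.64% (vol/vol). Brightfield binary scoring of mortality plus 18 endpoints; gain-of-signal fit versus DMSO baseline.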
# [3] = test system: Thyroperoxidase (TPO), gene 445522; test: CCTE_Simmons_GUA_TPO: CCTE's Guaiacol Assay for Thyroperoxidase (TPO) Inhibition, Simmons Lab (AID 2283750)
# Summary of the method: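 Porcine thyroid microsomes (25 ug) in 200mM potassium phosphate, preincubated 30 s at 37C with compound (8 concentrations, 5 nM–87.5 uM) and 35mM guaiacol; 1mM H2O2 starts reaction. Absorbance change at 450nm over first 80 s; loss of signal versus DMSO, three replicates.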
# [4] = ACEA_AR_agonist_AUC_viability: ACEA Biosciences xCELLigence Real-Time Cell Analysis on Androgen Receptor Agonism for Viability (AID 2283775);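 on AC50: viability read 80 hours after compound addition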
# Summary of the method: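 22Rv1 cells; impedance growth kinetics; 8-pt 1:4 dilutions from 100 uM top final, ≤0.5% DMSO; n = 2; 80 h read; AUC viability, loss-of-signal vs DMSO.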
# [5] = ACEA_AR_antagonist_AUC_viability: ACEA Biosciences xCELLigence Real-Time Cell Analysis on Androgen Receptor Antagonism for Viability (AID 2283776);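 further: 22Rv1 human prostate cancer cells growing on impedance electrode plates; area under impedance growth curve at 80 h after dosing as viability; hits lower the growth signal relative to DMSO meaning cytotoxicity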
# Summary of the method: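 Viability endpoint from label-free cell-index monitoring: 22Rv1 cultures treated with an eight-point 1:4 dilution series starting at 100 uM final, AUC at 80 h fitted against DMSO.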
# [6] = STM_H9_OrnCyssISnorm_ratio: Stemina devTOX quickPredict H9 human embryonic stem cell (hESC)-based Assay for Ornithine (ORN):Cystine (CYSS) Ratio (AID 2283714)
# Summary of the method: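 UPLC-HRMS of spent media: ORN/CYSS ratio of internal-standard-normalized percentages, DMSO (0.1%) baseline. Pluripotent H9 hESCs, 72h exposure, daily re-dosing with fresh media; last 24h media collected.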
smiles,measurement,setting,value
O=C(O)c1ccccc1C(c1ccc(O)cc1)c1ccc(O)cc1,outcome,[1],inactive
same,outcome,[2],inactive
same,AC50,[3],118 µM (active)
same,outcome,[4],inactive
same,outcome,[5],inactive
Nc1cccc2c(N)cccc12,outcome,[6],inactive
same,outcome,[1],inactive
same,outcome,[2],inactive
CC(C)(C)c1cc(C(C)(C)C)c(O)c(C(C)(C)C)c1,outcome,[2],inactive
CCCCCCCCCCCCCCCS(=O)(=O)Oc1ccccc1,outcome,[1],inactive
same,outcome,[2],inactive
same,outcome,[4],inactive
same,outcome,[5],inactive
CCCCCCCCC(=O)O,outcome,[1],inactive
same,outcome,[2],inactive
same,outcome,[4],inactive
same,outcome,[5],inactive
CCC(=C(c1ccc(O)cc1)c1ccc(OCCN(C)C)cc1)c1ccccc1,outcome,[1],inactive
same,outcome,[2],inactive
same,AC50,[4],6.23 µM (active)
same,AC50,[5],5.79 µM (active)
Cc1cc(CCN2CCN(c3nsc4ccccc34)CC2)cc2c1NC(=O)CC2(C)C,AC50,[6],7.94 µM (active)
same,AC50,[1],11.1 µM (active)
same,AC50,[2],3.78 µM (active)
same,AC50,[4],9.03 µM (active)
same,AC50,[5],21.4 µM (active)
O=[N+]([O-])c1ccc(O)cc1,outcome,[1],inactive
same,outcome,[2],inactive
same,outcome,[4],inactive
same,outcome,[5],inactive
CCc1ccc(CCOc2ccc(CC3SC(=O)NC3=O)cc2)nc1 (stereo not given),AC50,[6],84.5 µM (active)
same,outcome,[1],inactive
same,outcome,[2],inactive
same,AC50,[4],50 µM (active)
same,AC50,[5],26.5 µM (active)
O=C(OCCOCCOC(=O)c1ccccc1)c1ccccc1,outcome,[6],inactive
same,outcome,[2],inactive
same,outcome,[4],inactive
same,outcome,[5],inactive
C#C[C@]1(O)CC[C@H]2[C@@H]3CCC4=CC(=O)CC[C@@H]4[C@H]3CC[C@@]21C,AC50,[6],74.8 µM (active)
same,AC50,[1],2.31 µM (active)
same,outcome,[2],inactive
CN1CCC[C@H]1c1cccnc1,outcome,[1],inactive
same,outcome,[2],inactive
same,outcome,[4],inactive
same,outcome,[5],inactive
COc1ccc([N+](=O)[O-])cc1N,outcome,[6],inactive
same,outcome,[1],inactive
same,outcome,[2],inactive
same,outcome,[4],inactive
same,AC50,[5],27.3 µM (active)
C[C@@H]1C[C@H]2[C@@H]3CCC4=CC(=O)C=C[C@]4(C)[C@@]3(F)[C@@H](O)C[C@]2(C)[C@@]1(O)C(=O)COP(=O)(O)O,outcome,[6],inactive
same,outcome,[1],inactive
same,outcome,[2],inactive
same,outcome,[5],inactive
CCCOc1sc(C(=O)N2CCC(c3cc(CN)ccc3F)CC2)c(C)c1Br,outcome,[2],inactive
CN1CCN(c2ccccc2/C=C2\SCCN(c3ccc(Cl)c(Cl)c3)C2=O)CC1,AC50,[6],7.71 µM (active)
same,outcome,[2],inactive
same,AC50,[4],66.3 µM (active)
same,AC50,[5],66.9 µM (active)
